Experimental data taken from PubChem BioAssay AID1626 (SRMLSC, 2009).
Among all 220,000 compounds or so, about 2,000 (0.91%) were called active. Another 2% or so got no clear call; they are omitted. Rule as the data show it: inconclusive = inhibition above about 80% without an active follow-up result; inactive = below that; test concentration not stated here. A selection follows. Results with a measured potency or affinity are listed apart.

assay: M. tuberculosis H37Rv growth inhibitors, H37Rv strain (AID 1626); details: hits give high values, concentration not given here;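 also: bacteria incubated seven days before Alamar blue readout; 0% = bacteria only wells and 100% = bacteria with antibiotic wells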

**Q.** Which inhibition does the source give for O=C(CCc1ccccc1)NCCc1nc2ccccc2[nH]1 here?
**A.** Its inhibition is -3.29% (inactive).

**Q.** With CCN(c1ccccc1)S(=O)(=O)c1ccc(Cl)c(NC(=O)CN2C(=O)NC3(CCCC3)C2=O)c1 as the molecule, how does the inhibition read?
**A.** The inhibition was -9.72% (inactive).

**Q.** Which inhibition does the source give for CCC(C)(C(=O)NC1CCCC1)N(C)C(=O)c1ccccn1 (stereo not given) here?
**A.** Its inhibition is -3.46% (inactive).

**Q.** Which inhibition does the source give for COc1ccc2c(CC(=O)OCC(=O)c3ccccc3OC)coc2c1 here?
**A.** The inhibition was 3.25% (inactive).

**Q.** Which inhibition does the source give for O=C(CN1CCCCCCC1)Nc1ccc(Cl)cc1Cl here?
**A.** Its inhibition is -1.9% (inactive).

**Q.** With CC1=NN(c2ccccc2)C(=O)/C1=C\c1sccc1C as the molecule, how does the inhibition read?
**A.** The inhibition was -4.07% (inactive).

**Q.** For COC(=O)c1ccc(/C=N/OCC(=O)NCc2ccc(F)cc2)cc1, which inhibition is on record?
**A.** Its inhibition is 6.23% (inactive).

**Q.** Which inhibition does the source give for CC(C)CC1NC2(C(=O)N(C)c3ccccc32)C2C(=O)N(C(C)C)C(=O)C12 (stereo not given) here?
**A.** Its inhibition is 0.86% (inactive).

**Q.** Which inhibition does the source give for N#Cc1c(-c2ccccc2)nc2n(-c3ccccc3)nc(C(=O)Nc3ccccc3)n2c1=O here?
**A.** Its inhibition is 8.32% (inactive).

**Q.** Which inhibition does the source give for N#Cc1ccccc1CSc1nnc(Cc2ccccc2)o1 here?
**A.** The inhibition was 0.34% (inactive).

**Q.** With CC(C)=Cc1c(O)nc2ccccn2c1=O as the molecule, how does the inhibition read?
**A.** The inhibition was -3.05% (inactive).

**Q.** For Cc1c(NC(=O)CSCc2ccc(Br)cc2)c(=O)n(-c2ccccc2)n1C, which inhibition is on record?
**A.** The inhibition was -6.02% (inactive).

**Q.** With Cc1ccc(-c2noc(CCC(=O)Nc3ccc(C)cn3)n2)cc1 as the molecule, how does the inhibition read?
**A.** Its inhibition is 25.6% (inactive).

**Q.** With COc1ccccc1-c1noc(CCC(=O)Nc2ccccc2Cl)n1 as the molecule, how does the inhibition read?
**A.** Its inhibition is -5.64% (inactive).

**Q.** For NC(=O)c1ccc(NC(=O)CCCc2nc(-c3ccccc3Cl)no2)cc1, which inhibition is on record?
**A.** Its inhibition is -1.91% (inactive).

**Q.** With CCc1ccccc1NC(=O)CCc1nc(-c2ccc(C)cc2)no1 as the molecule, how does the inhibition read?
**A.** The inhibition was -5.75% (inactive).

**Q.** For O=C(/C=C/c1ccco1)N(Cc1cccc(Br)c1)C1CCS(=O)(=O)C1 (stereo not given), which inhibition is on record?
**A.** Its inhibition is -13.6% (inactive).

**Q.** With Cc1ccc(NC(=O)c2ccc(N3CCOCC3)c([N+](=O)[O-])c2)cc1S(=O)(=O)N1CCOCC1 as the molecule, how does the inhibition read?
**A.** The inhibition was 5.87% (inactive).

**Q.** With COc1cc(CNCC(C)C)cc(Br)c1OCC(=O)Nc1ccccc1 as the molecule, how does the inhibition read?
**A.** The inhibition was 0.75% (inactive).

**Q.** For CCN(CC)CCNCc1cc(Cl)c(OCC(=O)Nc2ccccc2)c(OC)c1, which inhibition is on record?
**A.** The inhibition was 7.36% (inactive).

**Q.** For O=C(Cn1c2[n+](c3ccccc31)CC(O)CS2)c1ccccc1 (stereo not given), which inhibition is on record?
**A.** The inhibition was -6.67% (inactive).

**Q.** For CCC(=O)N1CCN(c2ccc(OC)cc2[N+](=O)[O-])CC1, which inhibition is on record?
**A.** Its inhibition is -1.32% (inactive).

**Q.** Which inhibition does the source give for NS(=O)(=O)c1ccc(-c2ccc(C=NC3CCS(=O)(=O)C3)o2)cc1 (stereo not given) here?
**A.** The inhibition was -11.7% (inactive).

**Q.** With NS(=O)(=O)c1ccc(-c2ccc(/C=C3\SC(=S)N(C4CCS(=O)(=O)C4)C3=O)o2)cc1 (stereo not given) as the molecule, how does the inhibition read?
**A.** Its inhibition is -2.38% (inactive).

**Q.** Which inhibition does the source give for CC(C)Cn1c(N)c(C(=O)COC(=O)c2ccc(F)cc2)c(=O)n(C)c1=O here?
**A.** Its inhibition is 6.86% (inactive).
